Here are results for 4 compounds from PubChem BioAssay.

The source made the active and inactive calls. Unless noted, how the calls were made is not given here.

In assay [1] the test system is Wnt5a (protein binding on small-molecule microarray). Briefly: Wnt5a binders on small-molecule microarray, primary screen, biophysical, 635/667 nm fluorescence (AID 1142).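 Further: fluorescence read at 667 nm with signal to noise per printed feature.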 Particulars: 635 nm fluorescence, higher = more signal.
The nature of assay [2]: cell viability in Huh7 cells, primary screen, cytotoxicity control for HCV replication inhibitor project, CellTiter-Glo luminescence, basal, 48 h (AID 1143).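 Further: Huh7 hepatoma cells carrying a hepatitis C replication reporter with no stimulus; test concentration not given here.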 The following applies: Huh7 HCV replicon, higher = more signal, called active from +8 up or from −8 down.
Assay [3] in a line: P. aeruginosa biofilm formation inhibitors, primary screen, PAO1 strain, BacTiter-Glo luminescence, LB-PBS (AID 1144). The following applies: 12 h, higher = more signal.
A short description of assay [4]: CREB reporter modulators without forskolin, primary screen, cell-based, PC12, CRE-LacZ reporter, unstimulated (AID 1145). The following applies: no forskolin, luminescence, 4.5 h, higher = more signal, called active from +8 up or from −8 down.
The nature of assay [5]: CREB reporter modulators under forskolin, primary screen, cell-based, PC12, CRE-LacZ reporter, forskolin-stimulated (AID 1146).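 Further: PC12 cells with 6xCRE LacZ reporter stimulated by forskolin 10 µM; beta-galactosidase reporter signal reflecting CREB driven transcription.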 Particulars: luminescence, 4.5 h, higher = more signal, called active from +8 up or from −8 down.
Assay [6] has as its target Streptavidin (Streptomyces avidinii) (UniProt P22629). The experiment in a line: streptavidin binders on small-molecule microarray, primary screen, artefact control for SMM compound annotation, biophysical, 635/667 nm fluorescence (AID 1147).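 Further: signal reflects streptavidin binding to arrayed compounds as a control protein.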 Particulars: streptavidin binding, higher = more signal.
Assay [7] is described as follows: small-molecule binders of probe aInhba, primary screen, biochemical, small-molecule microarray, 635/667 nm fluorescence (AID 1148).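 Further: score merges 667nm spot fluorescence with signal-to-noise for antibody binding to printed compounds.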 The following applies: higher = more signal.
Assay [8] deals with Torsin-1A (Homo sapiens) (UniProt O14656). Briefly: torsin A binders from cell lysate, primary screen, small-molecule microarray, wild-type, 635/667 nm (AID 1149). The following applies: COS7 hTOR1A-WT lysate, 635 nm fluorescence, higher = more signal.
Sequence of Torsin-1A (Homo sapiens) (O14656 whole entry, looked up): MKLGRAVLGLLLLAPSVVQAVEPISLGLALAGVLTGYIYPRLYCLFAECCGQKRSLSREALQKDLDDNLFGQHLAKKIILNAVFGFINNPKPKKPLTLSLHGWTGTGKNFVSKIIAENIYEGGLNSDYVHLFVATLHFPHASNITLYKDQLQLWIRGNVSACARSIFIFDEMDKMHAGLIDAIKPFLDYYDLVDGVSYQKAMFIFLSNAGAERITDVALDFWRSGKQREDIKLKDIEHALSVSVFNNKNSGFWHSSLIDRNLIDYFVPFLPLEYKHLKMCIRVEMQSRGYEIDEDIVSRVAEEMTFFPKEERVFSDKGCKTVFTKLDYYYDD
Assay [9] shares this target. The experiment in a line: small-molecule binders of mutant TOR1A in lysate, primary screen, cell lysate, small-molecule microarray, COS7 lysate, 635/667 nm fluorescence (AID 1150).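 Further: score pools 667 nm emission and signal to noise measuring lysate protein binding.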 The following applies: COS7 hTOR1A mutant lysate, 635 nm fluorescence, higher = more signal.
Assay [10] deals with Sonic hedgehog protein (Shh). Briefly: small-molecule binders of Shh protein, primary screen, biochemical, small-molecule microarray, 635/667 nm fluorescence (AID 1151).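 Further: Shh protein binding to compounds spotted on small-molecule microarray slides; score combines spot fluorescence intensity with signal-to-noise across triplicate slides.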 The following applies: small-molecule microarray binding, 635 nm fluorescence; higher = more signal.
Assay [11] can be described thus: E. coli DRC41 culture turbidity changes, primary screen, E. coli filamentation inducer project, strain DRC41, OD650, 48 h (AID 1152).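 Further: E. coli MC1000 strain DRC41 lacking acrAB efflux pump and sulA.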 The following applies: E. coli DRC41 (acrAB sulA), higher = more signal, called active from +8 up or from −8 down.
Assay [12] is described as follows: small-molecule binders of probe aLefty1, primary screen, biochemical, small-molecule microarray, 635/667 nm fluorescence (AID 1153).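 Further: score merges spot fluorescence with signal-to-noise ratio from the scanned slide images.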 The following applies: higher = more signal.
The nature of assay [13]: PSAC antagonists in infected red cells, primary screen, cell-based, P. falciparum Indochina, OD700, 1 h (AID 1154). The following applies: P. falciparum Indochina infected RBC osmotic lysis, higher = more signal, called active from +8 up or from −8 down.
The nature of assay [14]: PSAC antagonists in infected red cells, primary screen, cell-based, P. falciparum Indochina, OD700, 2 h (AID 1155).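 Further: lysis reports solute entry through the parasite surface anion channel PSAC; channel blockers reduce lysis of infected cells.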 Particulars: P. falciparum Indochina infected erythrocytes, osmotic lysis OD700; higher = more signal, called active from +8 up or from −8 down.
Assay [15] can be described thus: osmotic lysis modulators in infected erythrocytes, primary screen, PSAC antagonist project, cell-based, P. falciparum Indochina, OD700, 3 h (AID 1156). The following applies: higher = more signal, called active from +8 up or from −8 down.
A short description of assay [16]: PSAC antagonists in infected red cells, primary screen, cell-based, P. falciparum Indochina, OD700, 18 h (AID 1157). The following applies: P. falciparum Indochina infected erythrocytes, osmotic lysis OD700, 18 h; higher = more signal, called active from +8 up or from −8 down.
Assay [17] can be described thus: modulators of S6 phosphorylation in cells, primary screen, cell-based, A549, cytoblot, luminescence, serum-stimulated (AID 1158).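 Further: serum-stimulated A549 lung adenocarcinoma cells; signal is phosphorylated S6 detected by cytoblot immunostaining with HRP secondary.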 The following applies: A549 phospho-S6 cytoblot, 5 h, higher = more signal.
The target of assay [18] is NADPH oxidase 2 (Homo sapiens) (UniProt P04839). The experiment in a line: NOX2-dependent H2O2 signal modulators, primary screen, NOX inhibitor project, cell-based, HEK293-NOX2, PMA-stimulated, Amplex Red fluorescence (AID 1159). Further: test concentration not given here. The following applies: 45 min, higher = more signal, called active from +8 up or from −8 down.
Sequence of NADPH oxidase 2 (Homo sapiens) (P04839 whole entry, looked up): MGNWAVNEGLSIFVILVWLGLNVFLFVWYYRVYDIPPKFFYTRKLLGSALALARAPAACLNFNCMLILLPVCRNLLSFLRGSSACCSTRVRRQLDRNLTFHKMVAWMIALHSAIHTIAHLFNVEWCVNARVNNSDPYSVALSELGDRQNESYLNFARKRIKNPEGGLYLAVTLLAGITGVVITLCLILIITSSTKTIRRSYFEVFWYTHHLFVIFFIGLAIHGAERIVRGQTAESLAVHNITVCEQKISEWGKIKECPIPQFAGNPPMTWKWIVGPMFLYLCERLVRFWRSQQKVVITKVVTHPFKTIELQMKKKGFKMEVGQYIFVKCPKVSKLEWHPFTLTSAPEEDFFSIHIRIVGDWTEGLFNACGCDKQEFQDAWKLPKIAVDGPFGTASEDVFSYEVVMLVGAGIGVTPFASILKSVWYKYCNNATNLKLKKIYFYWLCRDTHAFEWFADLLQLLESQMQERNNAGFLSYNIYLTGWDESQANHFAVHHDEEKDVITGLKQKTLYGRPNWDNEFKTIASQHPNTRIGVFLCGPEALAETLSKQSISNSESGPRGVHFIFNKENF
Assay [19] deals with NADPH oxidase 4 (Homo sapiens) (UniProt Q9NPH5). The experiment in a line: NOX4-dependent H2O2 signal modulators, primary screen, NOX inhibitor project, cell-based, HEK293-NOX4, tetracycline-induced, Amplex Red fluorescence (AID 1160). The following applies: 45 min, higher = more signal, called active from +8 up or from −8 down.
Sequence of NADPH oxidase 4 (Homo sapiens) (Q9NPH5 whole entry, looked up): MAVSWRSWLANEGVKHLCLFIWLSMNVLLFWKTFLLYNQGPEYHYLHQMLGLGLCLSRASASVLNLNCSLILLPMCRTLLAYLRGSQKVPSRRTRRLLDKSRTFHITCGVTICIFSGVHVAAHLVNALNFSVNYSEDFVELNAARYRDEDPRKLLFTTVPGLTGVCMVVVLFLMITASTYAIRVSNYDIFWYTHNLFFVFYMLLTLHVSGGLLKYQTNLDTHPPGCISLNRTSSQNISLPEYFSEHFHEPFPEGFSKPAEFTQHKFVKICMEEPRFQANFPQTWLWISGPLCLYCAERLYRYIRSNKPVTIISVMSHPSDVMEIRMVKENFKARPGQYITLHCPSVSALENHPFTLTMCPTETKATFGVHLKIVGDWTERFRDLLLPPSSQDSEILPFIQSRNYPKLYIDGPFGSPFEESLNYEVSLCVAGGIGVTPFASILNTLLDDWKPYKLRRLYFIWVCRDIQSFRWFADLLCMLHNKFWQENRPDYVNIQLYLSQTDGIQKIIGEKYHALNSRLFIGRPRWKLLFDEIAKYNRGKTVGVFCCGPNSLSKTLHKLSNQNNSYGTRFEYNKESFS
Assay [20] concerns the target NADPH oxidase 5 (Homo sapiens) (UniProt Q96PH1). Briefly: NOX5-dependent H2O2 signal modulators, primary screen, NOX inhibitor project, cell-based, HEK293-NOX5, Amplex Red fluorescence (AID 1161). Particulars: HEK293-NOX5, ionomycin, 45 min, higher = more signal.

Sequence of Streptavidin (Streptomyces avidinii) (P22629 whole entry, looked up): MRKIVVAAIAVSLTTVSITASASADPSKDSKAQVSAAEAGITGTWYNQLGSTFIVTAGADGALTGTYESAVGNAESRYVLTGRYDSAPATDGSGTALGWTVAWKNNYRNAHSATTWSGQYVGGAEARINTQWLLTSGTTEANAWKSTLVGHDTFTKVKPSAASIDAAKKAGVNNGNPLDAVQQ
Sequence of NADPH oxidase 5 (Homo sapiens) (Q96PH1 whole entry, looked up): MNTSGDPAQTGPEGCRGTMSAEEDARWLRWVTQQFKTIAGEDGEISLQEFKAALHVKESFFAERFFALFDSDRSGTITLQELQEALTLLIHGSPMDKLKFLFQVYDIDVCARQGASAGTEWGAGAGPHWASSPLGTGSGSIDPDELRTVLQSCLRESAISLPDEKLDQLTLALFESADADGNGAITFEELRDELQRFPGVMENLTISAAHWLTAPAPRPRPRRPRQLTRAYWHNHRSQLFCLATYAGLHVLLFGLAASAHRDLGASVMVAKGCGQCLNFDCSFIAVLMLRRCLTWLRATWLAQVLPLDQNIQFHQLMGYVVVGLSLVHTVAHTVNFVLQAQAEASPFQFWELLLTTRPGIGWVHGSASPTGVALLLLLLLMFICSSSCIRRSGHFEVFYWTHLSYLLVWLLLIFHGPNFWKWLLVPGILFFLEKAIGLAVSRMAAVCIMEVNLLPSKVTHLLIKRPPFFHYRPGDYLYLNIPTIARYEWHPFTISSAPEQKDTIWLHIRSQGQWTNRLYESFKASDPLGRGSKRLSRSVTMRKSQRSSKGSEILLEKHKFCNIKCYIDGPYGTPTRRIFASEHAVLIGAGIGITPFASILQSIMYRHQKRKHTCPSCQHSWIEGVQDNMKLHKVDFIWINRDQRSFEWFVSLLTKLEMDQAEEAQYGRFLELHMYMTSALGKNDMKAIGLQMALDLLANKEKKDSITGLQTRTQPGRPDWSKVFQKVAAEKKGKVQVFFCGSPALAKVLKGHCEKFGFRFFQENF

Regarding `CCOC(=O)C[C@H]1[C@H](OC(=O)c2ccc(-c3ccccc3)cc2)[C@@H](NC(=O)CC(C)C)c2cc(OCCCO)ccc2N1C(=O)c1ccc2ccccc2n1`, the composite z-score in assay [1] is -0.0361; in [6], 1.31; in assay [7], -0.0259; with Torsin-1A (Homo sapiens) [8], 0.0908; with Torsin-1A (Homo sapiens) [9], 0.31; in assay [10], 0.637. Besides, the composite z-score in [12] is -0.274. The z-score is -0.0042 (inactive) in assay [2]; -0.453 (inactive) in assay [3]; 1.04 (inactive) in assay [4]; -0.428 (inactive) in assay [5]; -0.0672 (inactive) in assay [11]; 2.19 (inactive) in [13]. Moreover, the z-score is 0.0409 (inactive) in [14]; 0.457 (inactive) in assay [15]; 0.238 (inactive) in [16]; 0.2 in assay [17]; -1.89 (inactive) in [18]; 0.452 (inactive) in assay [19]. Besides, the z-score in assay [20] is -0.0775.

Regarding `CCCCC[C@H]1OC[C@@]23C=C(Br)[C@@H](CC12)[C@@]1(CO1)C3=O` (stereo not given in full), the composite z-score in assay [1] was -0.233; in assay [6], -0.619; in [7], -0.128; with Torsin-1A (Homo sapiens) [8], -0.695; in the assay with Torsin-1A (Homo sapiens) [9] it was -0.424; in assay [10], 0.647. Also, the composite z-score in assay [12] was -0.294. For the same compound, the z-score in assay [2] was -0.473 (inactive); in assay [3] it was 0.931 (inactive); in assay [4] it was 0.495 (inactive); in [5], 0.289 (inactive); in assay [11] it was -1.12 (inactive); in [13], 1.66 (inactive). Further, the z-score is 0.533 (inactive) in [14]; 0.487 (inactive) in assay [15]; 0.184 (inactive) in [16]; -0.446 in [17]; -0.459 (inactive) in [18]; 0.438 (inactive) in assay [19]. Besides, the z-score in assay [20] is 0.134.

As for `[N-]=[N+]=Nc1ccccc1C[C@@]1(C(=O)NCCN2CCOCC2)N=C(c2ccc(OCCCO)cc2)O[C@@H]1c1ccccc1N=[N+]=[N-]`, the composite z-score in [1] was 0.734; in assay [6], 0.425; in assay [7], 0.518; with Torsin-1A (Homo sapiens) [8] it was 0.801; in the assay with Torsin-1A (Homo sapiens) [9], -0.283; in assay [10] it was 0.201. In assay [12], the composite z-score was 0.632. Moreover, the z-score in [2] is -4.82 (inactive); in assay [3] it was 1.52 (inactive); in [4], 0.512 (inactive); in assay [5], -1.83 (inactive); in assay [11] it was -0.374 (inactive); in assay [13], 30.8 (active). Further, the z-score in assay [14] was 30.8 (active); in assay [15], 2.72 (inactive); in assay [16], 2.78 (inactive); in assay [17], -0.26; in assay [18], -2.91 (inactive); in assay [19] it was -0.157 (inactive). For the same compound, in assay [20], the z-score is -1.6.

Consider `CCCCCN1CC=CC23O[C@@H]4/C=C\CCCOC(=O)C4[C@H]2C(=O)N(C(C)CO)[C@@H]3C1=O` (stereo not given in full), for which the composite z-score is -0.917 in assay [1]; -0.783 in assay [6]; -0.128 in assay [7]; -3.18 with Torsin-1A (Homo sapiens) [8]; -2.48 with Torsin-1A (Homo sapiens) [9]; 0.0074 in assay [10]. Moreover, the composite z-score in assay [12] is -0.0984. Also, the z-score in assay [2] was 0.194 (inactive); in assay [3], -1.24 (inactive); in [4], -1.43 (inactive); in [5], -1.24 (inactive); in assay [11], 1.2 (inactive); in assay [13], 1.47 (inactive). The z-score in assay [14] is 0.175 (inactive); in assay [15] it was 2.32 (inactive); in assay [16], 0.503 (inactive); in [17], 0.566; in [18] it was 0.825 (inactive); in assay [19], 0.19 (inactive). This compound also displayed a z-score in assay [20] of 1.03.
